Screen size: about 1,500 compounds; about 460 (31%) were called active. Not shown: some 1% with an inconclusive outcome.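 How the source made its calls: active means curve reaches 40% activation over neutral controls at an AC40 no higher than the top valid tested concentration; inconclusive means no clear call, values can overlap the other calls; inactive means signal moving opposite to the expected increase, and the rest.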 Only a sample is shown. Entries with a potency or affinity are not part of this list.
Assay: activators of glucose-dependent insulin secretion, dose response, cell-based, INS-1E, Gaussia luciferase, luminescence, cherry-pick, set 2 (AID 977607);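 further: 0% = median of the plate neutral control wells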
Conditions: INS-1E GLuc insulin secretion reporter, 2-3 h, active compounds read high; at 35 µM, 100% = signal doubled over neutral wells unless noted

Max activation, inactive:
CC(C)(C)C1=Nn2c(nnc2C2CCCCC2)SC1 27% [at 11 µM, 100% = signal doubled over neutral wells]
C=CCNc1cc(C)oc(=O)c1C(=O)CCC -21.1% [at 0.015 µM, 100% = signal doubled over neutral wells]
CCN1CCN(CCCNC(=O)c2ccc3c(c2)N(Cc2ccccc2)CCS3)CC1 -25.6% [at 11 µM, 100% = signal doubled over neutral wells]
CCOC(=O)c1sc2nc(C)[nH]c(=O)c2c1C 8.29% [at 0.135 µM, 100% = signal doubled over neutral wells]
CCCCc1nc(N)c(C#N)c(-c2ccco2)c1CCC 35.2%
COc1ccc(CCNC(=O)CCC(=O)c2cccs2)cc1OC 35.6% [at 1.2 µM, 100% = signal doubled over neutral wells]
COc1ccc(CCNC(=O)CCCc2nnc3n(C)c(=O)c4sccc4n23)cc1OC -17.7% [at 0.0016 µM, 100% = signal doubled over neutral wells]
COc1ccc(-n2c3c(c(=O)[nH]c2=O)C(NS(=O)(=O)c2ccc(Cl)cc2)(C(F)(F)F)C(=O)N3)cc1 (stereo unspecified) -27.1% [at 0.015 µM, 100% = signal doubled over neutral wells]
N#Cc1cnn2c(C(F)(F)F)cc(-c3ccccc3)nc12 -14.3% [at 0.0016 µM, 100% = signal doubled over neutral wells]
Cc1cc(C)c(CSc2nnnn2-c2ccc(C(=O)O)cc2)c(C)c1 -11.8% [at 1.2 µM, 100% = signal doubled over neutral wells]
O=C(c1cccnc1)N(Cc1ccccc1)c1ccccc1 25.1%
CCCNC(=O)C1(C)CCCN(Cc2cccn2C)C1 (stereo unspecified) -16.6% [at 3.8 µM, 100% = signal doubled over neutral wells]
CC(=O)Nc1ccc(Cl)c(-c2nc3ncccc3o2)c1 24% [at 0.005 µM, 100% = signal doubled over neutral wells]
CC(C)CCN(CC(=O)NCc1ccc(F)cc1)S(=O)(=O)c1ccccc1F -38.5% [at 11 µM, 100% = signal doubled over neutral wells]
CCOc1nc(NC(=O)NS(=O)(=O)Oc2ccccc2Cl)nc(-c2ccccc2)n1 -20.8% [at 0.0016 µM, 100% = signal doubled over neutral wells]
CC1Oc2ccccc2N(Cc2cccc(F)c2)C1=O (stereo unspecified) -13.7% [at 0.005 µM, 100% = signal doubled over neutral wells]
Cc1ccc(-c2ccc([C@@H]3[C@@H]4CN(Cc5ccccc5F)C[C@H]3N4)cc2)cc1 26.7% [at 0.42 µM, 100% = signal doubled over neutral wells]
O=C(NC1CCCC1)C(C1CC1)n1c(-c2ccccn2)nc2ccccc21 (stereo unspecified) -23.1% [at 0.135 µM, 100% = signal doubled over neutral wells]
CC(C)C(C(=O)NCc1ccco1)N(CC1CCCO1)C(=O)CNS(=O)(=O)c1ccc(F)cc1 (stereo unspecified) -14.9% [at 11 µM, 100% = signal doubled over neutral wells]
CCSc1ncnc2sc3c(c12)CCC3 31.4%
COc1ccccc1-c1cnc2c(Nc3cccc(OC(F)(F)C(F)F)c3)nccn12 -17.8% [at 11 µM, 100% = signal doubled over neutral wells]
Cc1cccc(CN2C(=O)CSc3ccc(C(=O)NC4CC4)cc32)c1 41% [at 0.135 µM, 100% = signal doubled over neutral wells]
Cc1cc(NCc2ccccn2)nc2ccccc12 -14.9% [at 0.005 µM, 100% = signal doubled over neutral wells]
CCOc1ccc(CCNC(=O)c2cc(C)on2)cc1OCC -13.4% [at 0.135 µM, 100% = signal doubled over neutral wells]
O=C(CN1C(=O)NC(Cc2c[nH]c3ccccc23)C1=O)NCCc1ccccc1 (stereo unspecified) 21% [at 11 µM, 100% = signal doubled over neutral wells]
COc1ccc(CCn2nnc(-c3ccc(NC(C)=O)c(Cl)c3)n2)cc1 -24.6% [at 11 µM, 100% = signal doubled over neutral wells]
COc1ccc(C2CC(=O)C(c3ccc(C)cc3)=CN2Cc2ccccc2)cc1 (stereo unspecified) -26.2%
COc1ccc2nc(CCN(C)C(=O)C3CCC(=O)N(Cc4cccc(F)c4)C3)[nH]c2c1 (stereo unspecified) -20.4%
COc1cccc(-c2ccc3c(c2)N(Cc2cccc(F)c2)C(=O)C(C)S3)c1 (stereo unspecified) -26.7% [at 11 µM, 100% = signal doubled over neutral wells]
O=c1c2sccc2n(Cc2cccc(F)c2)c(=O)n1-c1ccc(F)cc1 -14.5% [at 0.005 µM, 100% = signal doubled over neutral wells]
CN(C(=O)c1ccc(C#N)cc1)c1nnc(-c2cnccn2)s1 -16.1% [at 0.42 µM, 100% = signal doubled over neutral wells]
Cc1cc(C)n(CC(=O)n2c3ccccc3c3ccccc32)n1 20.6%
CN[C@H]1C[C@@H](c2ccccc2)N(C(C)=O)C[C@H]1CO -14% [at 0.135 µM, 100% = signal doubled over neutral wells]
COC(=O)c1ccc(C)c(-n2c(=O)n(Cc3ccccc3)c(=O)c3[nH]cnc32)c1 -20.8% [at 0.005 µM, 100% = signal doubled over neutral wells]
CC1CN(Cc2ccccc2)C(=S)NC1=O (stereo unspecified) -25.1% [at 3.8 µM, 100% = signal doubled over neutral wells]
Cc1c(C=O)c2ccccn2c1C(=O)c1ccc(F)cc1 -14.1% [at 0.0016 µM, 100% = signal doubled over neutral wells]
Cc1ccc(C(=O)c2sc3nc4c(cc3c2N)CCC4)cc1 -20.2% [at 3.8 µM, 100% = signal doubled over neutral wells]
O=C(N/N=C/c1ccncc1)c1cc(-c2ccc(Br)s2)[nH]n1 46.1%
Fc1cccc(-c2nnn3c2nc(Cl)c2ccccc23)c1 -32% [at 11 µM, 100% = signal doubled over neutral wells]
CCc1cc2c(COC(=O)c3cccc(NS(C)(=O)=O)c3)cc(=O)oc2cc1O -16.1%
O=C1CCc2cc(S(=O)(=O)N3CCN(c4ccc(F)cc4)CC3)cc3c2N1CC3 -14.5% [at 0.0016 µM, 100% = signal doubled over neutral wells]
CC(C)(C(=O)N1CCC1(C)C(=O)NS(=O)(=O)c1cccc(Cl)c1)c1ccccc1 (stereo unspecified) -17.3% [at 0.135 µM, 100% = signal doubled over neutral wells]
CCOc1ccccc1CNS(=O)(=O)c1cnc[nH]1 -8.34% [at 0.005 µM, 100% = signal doubled over neutral wells]
CN1CCN(CC(O)COC(c2ccc(Cl)cc2)c2ccc(Cl)cc2)CC1 (stereo unspecified) -16.1% [at 11 µM, 100% = signal doubled over neutral wells]
COc1ccccc1CSc1nc2c(c(=O)n(C)c(=O)n2C)n1C -16.4%
CC(=O)C(C)n1c(CN(C)Cc2ccccc2)nc2c1c(=O)n(C)c(=O)n2C (stereo unspecified) 13.8% [at 11 µM, 100% = signal doubled over neutral wells]
CCOC(=O)c1nn(-c2ccccc2)c2nc(Nc3ccccc3)cc(=O)n12 -18.7% [at 0.0016 µM, 100% = signal doubled over neutral wells]
O=S(=O)(c1ccc(=S)[nH]c1)N1CCCCCC1 19.7%
Cc1ccc(C(=O)c2sc(Nc3ccccc3)c(C#N)c2N)cc1 -18.3% [at 0.005 µM, 100% = signal doubled over neutral wells]
Cc1ccc(C)c(OCC(=O)Nc2cc(NC(=O)COc3cc(C)ccc3C)cc(C(=O)O)c2)c1 -27.7%
Cc1ccc(C)c(OCC(=O)NCC(C)(C)N2CCOCC2)c1 -15.8% [at 0.015 µM, 100% = signal doubled over neutral wells]
CC(C)Cn1c(Cc2ccccc2)n[nH]c1=S -12.9% [at 3.8 µM, 100% = signal doubled over neutral wells]
Cc1ccc2nc(N/N=C/c3ccccc3C#N)nc(-c3ccccc3)c2c1 -36.1%
COCc1[nH]nc2c1C(c1ccc(C)cc1)NC2=O (stereo unspecified) 25.3%
COc1ccc(S(=O)(=O)N2CCOCC2)cc1NC(=O)COc1ccccc1 -23.5%
CCOc1ccc(C(=O)OCC(=O)Nc2cc(C)on2)cc1OCC 24%

From PubChem BioAssay AID977607 (Broad Institute, 2014)
